Screening results deposited in PubChem by several laboratories.
The full list was thinned out, with hits kept by preference.
GIRK2 act = activators of NPY4-receptor-primed GIRK2 channels, summary, cell-based, HEK293, thallium flux | HEK293 GIRK2/NPY4 cells, thallium flux fluorescence | activation (% efficacy), % for hits at 37.5 µM | 34,000 tested, under 10 active | G protein-activated inward rectifier potassium channel 2 (Homo sapiens), P48051;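 active = primary screen hit, no activity in plain HEK293 cells, and in GIRK2-only cells above 5% efficacy rising with concentration; inactive = the rest, including fluorescent compounds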;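 also: efficacy is normalized control-subtracted fluorescence 15 s after thallium addition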
GluA2 TARP mod = modulators of GluA2-stargazin AMPA receptor complexes, primary screen, cell-based, membrane potential dye. AID 1259245, 2017. HEK293 GluA2+stargazin, membrane potential dye (FDSS), glutamate EC50; hits were called plate by plate, in both directions. 40,000 tested, 3.5% active. Voltage-dependent calcium channel gamma-2 subunit (Mus musculus) + Glutamate receptor 2 …. calls only at 30 µM;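 active = any of four per-well response measures lying three or more SD from its plate-wide compound average, in either direction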
Target sequence (O88602 whole entry, looked up): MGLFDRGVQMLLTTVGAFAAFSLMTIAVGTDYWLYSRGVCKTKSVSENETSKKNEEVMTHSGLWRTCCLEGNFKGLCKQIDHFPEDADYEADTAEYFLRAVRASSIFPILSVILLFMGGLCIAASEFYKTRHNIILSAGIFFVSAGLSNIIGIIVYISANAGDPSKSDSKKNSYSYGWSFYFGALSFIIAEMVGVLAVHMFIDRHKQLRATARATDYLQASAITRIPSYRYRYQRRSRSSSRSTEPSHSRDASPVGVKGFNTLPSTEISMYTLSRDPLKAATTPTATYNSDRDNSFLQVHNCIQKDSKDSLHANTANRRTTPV
Target sequence (P19491 whole entry, looked up): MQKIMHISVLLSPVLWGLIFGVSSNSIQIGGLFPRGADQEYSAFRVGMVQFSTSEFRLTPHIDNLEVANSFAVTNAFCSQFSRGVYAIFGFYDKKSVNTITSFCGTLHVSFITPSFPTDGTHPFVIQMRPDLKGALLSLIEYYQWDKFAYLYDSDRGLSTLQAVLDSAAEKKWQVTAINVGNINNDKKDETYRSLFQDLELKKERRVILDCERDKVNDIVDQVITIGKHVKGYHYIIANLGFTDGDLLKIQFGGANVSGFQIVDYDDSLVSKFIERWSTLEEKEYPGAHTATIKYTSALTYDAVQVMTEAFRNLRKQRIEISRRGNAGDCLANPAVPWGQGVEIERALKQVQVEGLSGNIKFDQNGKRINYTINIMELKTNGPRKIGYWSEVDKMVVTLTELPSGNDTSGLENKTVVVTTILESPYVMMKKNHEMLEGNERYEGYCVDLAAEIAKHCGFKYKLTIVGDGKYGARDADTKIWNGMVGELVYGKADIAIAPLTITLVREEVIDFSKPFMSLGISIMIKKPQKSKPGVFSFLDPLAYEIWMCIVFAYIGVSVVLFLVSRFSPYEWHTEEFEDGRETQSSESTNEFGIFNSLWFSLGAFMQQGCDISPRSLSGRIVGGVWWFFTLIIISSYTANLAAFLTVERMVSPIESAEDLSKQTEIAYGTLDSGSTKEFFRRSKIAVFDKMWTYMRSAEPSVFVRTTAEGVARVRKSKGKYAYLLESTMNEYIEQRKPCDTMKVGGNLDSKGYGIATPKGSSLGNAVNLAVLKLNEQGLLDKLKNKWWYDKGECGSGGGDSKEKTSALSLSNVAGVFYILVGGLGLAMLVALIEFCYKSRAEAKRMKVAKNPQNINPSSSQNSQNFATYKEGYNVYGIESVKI
* hit, by the source's call; i = inactive; / = no result shown; + = active, no number.

SMILES	GIRK2 act	GluA2 TARP mod
Cc1ccc(NS(=O)(=O)c2ccc(F)cc2)cc1N1CCCCC1=O	i	+
COC(=O)C1=C(C)NC(=O)NC1c1ccccc1OCc1ccccc1 (centres undefined)	/	i
CC(C)(C)n1ncc2c(=O)n(NC(=O)c3cc([N+](=O)[O-])ccc3Cl)cnc21	i	i
COc1cccc(C(CNC(=O)C(=O)NCc2cccs2)N2CCOCC2)c1 (centres undefined)	i	i
COc1ccccc1C(=O)Nc1sc(SCC(N)=O)nc1-c1ccccc1	i	+
CCOc1c(C)cc(S(=O)(=O)N2CCN(C)CC2)c(C)c1C	/	i
COc1cccc(C(=O)Nc2nnc(-c3ccc(Br)s3)o2)c1	i	i
CCOC(=O)COc1ccc2c(=O)c(-c3ccccc3)c(C)oc2c1	/	i
COC(=O)c1ccc2c(=O)n(CCC(=O)NCCCN3CCOCC3)c(=S)[nH]c2c1	i	+
O=C(NCCc1c[nH]c2ccccc12)c1cc2n(n1)C(C(F)(F)F)CC(c1ccco1)N2 (centres undefined)	/	+
COC(=O)c1ccc2nc(NC(=O)C3CCCCC3)sc2c1	i	i
O=C(c1cc2ccccc2oc1=O)N1CCC(Cn2cnc3ccccc32)CC1	i	i
O=C(CSc1nnc(-c2cccnc2)o1)NCc1ccc2c(c1)OCO2	/	i
CCN(CC)CCNC(=O)C(=O)Nc1ccc(N2CCCCS2(=O)=O)cc1	/	i
Cc1ccc(Cl)c2sc(N(CCCn3ccnc3)C(=O)c3cccs3)nc12	i	+
CC(C(=O)Nc1nc2ccc([N+](=O)[O-])cc2s1)N1C(=O)c2ccccc2S1(=O)=O (centres undefined)	/	i
CC(C)CCn1c(C2CC(=O)N(Cc3ccc(F)cc3)C2)nc2ccccc21 (centres undefined)	/	i
O=C(CSc1nc(=O)n(CCCO)c2c1CCCC2)Nc1ccc([N+](=O)[O-])cc1	i	i
NC(=O)CSc1nc(-c2ccccc2)c(NC(=O)CC2CCCC2)s1	i	+
COc1ccc(-n2nnnc2SCCC(=O)Nc2nccs2)cc1	i	i
Cc1ccc(S(=O)(=O)Nc2ccc3c(c2)N(C(=O)c2ccccc2)CCC3)cc1	/	i
CCCOc1cn(-c2ccc(F)cc2)nc1C(=O)NCCC(C)C	i	+
Cc1ccc(C)c(NC(=O)CSc2ncnc3c2[nH]c2ccc(F)cc23)c1	i	i
COC(=O)c1sccc1S(=O)(=O)N1CCN(c2ccccc2F)CC1	/	+
Cc1c(C)n2c3c(=O)n(CC(N)=O)c(=O)n(C)c3nc2n1C1CCCCC1	/	+
SMILES	GIRK2 act	GluA2 TARP mod
Cc1ccc(S(=O)(=O)NCC(O)c2ccc(C(F)(F)F)cc2)s1 (centres undefined)	i	i
CN(C)c1ccc(C(=S)N2CCN(C(=S)c3ccc(F)cc3)CC2)cc1	/	i
O=C(NCC1(c2cccs2)CCCC1)c1ccco1	i	/
CN(C(=O)c1cc2n(n1)CCCO2)C1CCCCC1	i	/
O=C(CCCS(=O)(=O)c1ccccc1)Nc1ccc([N+](=O)[O-])cc1	i	i
CCNc1cc(C)nc(NCCNC(C)=O)n1	i	/
O=C(CN1CCC(c2nnc(C3CC3)o2)CC1)NCCc1ccccc1	i	+
CC(C)(C)N1CC(c2nc3ccccc3n2Cc2c(F)cccc2Cl)CC1=O (centres undefined)	/	+
COc1ccc(Cl)cc1NC(=O)NCCc1csc2nc(-c3ccccc3F)nn12	i	i
COc1ccc(Cl)cc1NC(=O)c1cc(S(=O)(=O)N2CCN(c3ccccc3F)CC2)ccc1F	/	i
Cc1ccc(C)c(Sc2cc(N3CCC(C(=O)NCC(C)C)CC3)ncn2)c1	i	i
O=C(/C=C/c1ccsc1)NCCC(O)C1CC1 (centres undefined)	i	i
COC(=O)/C=C1\S/C(=N\Nc2nc(C)cc(C)n2)N(c2ccccc2)C1=O	/	+
Brc1ccc(Cn2c(CN3CCCC3)nc3ccccc32)cc1	/	i
CN1CCN(c2nc(Nc3cccc(O)c3)nc3ccccc23)CC1	/	+
C#CCn1c(SCCOc2cccc(OC)c2)nc2ccccc21	/	+
COc1ccccc1NC(=O)c1nn(-c2ccc(F)cc2)cc1OCc1ccccc1	i	+
CC(=O)N1CCN(c2nnc(SCC(=O)Nc3cc(C)on3)s2)CC1	i	i
O=C(Nc1nnc(Cc2cccs2)o1)c1ccccc1	i	i
